These results are taken from PubChem BioAssay.

Assay [1] deals with Plasmodium falciparum Sir2 (PF13_0152, Sir2A). Description: Plasmodium falciparum Sir2A binding compounds – biochemical, small-molecule microarray, 635 nm fluorescence, primary screen (AID 1098).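 Also: score merges spot fluorescence intensity with its signal-to-noise ratio.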 The note with it: fluorescence 635 nm, higher = more signal.
The nature of assay [2]: probe aDKK1 binding to arrayed compounds – biochemical, biotinylated probe, 635/667 nm fluorescence, primary screen (AID 1099).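 Also: score merges 667nm spot fluorescence with signal to noise across triplicate slides.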 The note with it: small-molecule microarray, higher = more signal.
Assay [3] in a line: probe aCHRDL2 binding to arrayed compounds – biochemical, biotinylated probe, 635/667 nm fluorescence, primary screen (AID 1100). The note with it: small-molecule microarray, higher = more signal.
Assay [4] is described as follows: change in splice reporter luminescence, either direction, cell-based, HEK293, spliceosome inhibition project, primary screen (AID 1101).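 Also: HEK293 cells carrying a splicing-competent luciferase reporter gene; test concentration not given here.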 The note with it: HEK293 splicing luciferase reporter, 24 h, higher = more signal, called active from +8 up or from −8 down.
Assay [5] concerns the target Fibroblast growth factor 10 (Homo sapiens) (UniProt O15520). Briefly: compounds binding fibroblast growth factor 10 – biochemical, small-molecule microarray, 635 nm fluorescence, primary screen (AID 1102). The note with it: FGF10 binding, fluorescence 635 nm, higher = more signal.
Assay [6] has as its system glycogen synthase kinase-3 (GSK3A per assay name; protocol says GSK3B). Briefly: compounds binding glycogen synthase kinase-3 – biochemical, small-molecule microarray, 635 nm fluorescence, GSK3A, primary screen (AID 1103). Also: the record names both GSK3A and GSK3B. Particulars: fluorescence 635 nm, higher = more signal.
In assay [7] the target is Epidermal growth factor receptor (Homo sapiens) (UniProt P00533). Description: compounds binding epidermal growth factor receptor – biochemical, small-molecule microarray, 635 nm fluorescence, primary screen (AID 1104).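 Also: score merges 667 nm emission intensity with spot signal to noise over triplicate slides.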 Particulars: EGFR binding, higher = more signal.
Sequence of Epidermal growth factor receptor (Homo sapiens) (P00533 whole entry, looked up): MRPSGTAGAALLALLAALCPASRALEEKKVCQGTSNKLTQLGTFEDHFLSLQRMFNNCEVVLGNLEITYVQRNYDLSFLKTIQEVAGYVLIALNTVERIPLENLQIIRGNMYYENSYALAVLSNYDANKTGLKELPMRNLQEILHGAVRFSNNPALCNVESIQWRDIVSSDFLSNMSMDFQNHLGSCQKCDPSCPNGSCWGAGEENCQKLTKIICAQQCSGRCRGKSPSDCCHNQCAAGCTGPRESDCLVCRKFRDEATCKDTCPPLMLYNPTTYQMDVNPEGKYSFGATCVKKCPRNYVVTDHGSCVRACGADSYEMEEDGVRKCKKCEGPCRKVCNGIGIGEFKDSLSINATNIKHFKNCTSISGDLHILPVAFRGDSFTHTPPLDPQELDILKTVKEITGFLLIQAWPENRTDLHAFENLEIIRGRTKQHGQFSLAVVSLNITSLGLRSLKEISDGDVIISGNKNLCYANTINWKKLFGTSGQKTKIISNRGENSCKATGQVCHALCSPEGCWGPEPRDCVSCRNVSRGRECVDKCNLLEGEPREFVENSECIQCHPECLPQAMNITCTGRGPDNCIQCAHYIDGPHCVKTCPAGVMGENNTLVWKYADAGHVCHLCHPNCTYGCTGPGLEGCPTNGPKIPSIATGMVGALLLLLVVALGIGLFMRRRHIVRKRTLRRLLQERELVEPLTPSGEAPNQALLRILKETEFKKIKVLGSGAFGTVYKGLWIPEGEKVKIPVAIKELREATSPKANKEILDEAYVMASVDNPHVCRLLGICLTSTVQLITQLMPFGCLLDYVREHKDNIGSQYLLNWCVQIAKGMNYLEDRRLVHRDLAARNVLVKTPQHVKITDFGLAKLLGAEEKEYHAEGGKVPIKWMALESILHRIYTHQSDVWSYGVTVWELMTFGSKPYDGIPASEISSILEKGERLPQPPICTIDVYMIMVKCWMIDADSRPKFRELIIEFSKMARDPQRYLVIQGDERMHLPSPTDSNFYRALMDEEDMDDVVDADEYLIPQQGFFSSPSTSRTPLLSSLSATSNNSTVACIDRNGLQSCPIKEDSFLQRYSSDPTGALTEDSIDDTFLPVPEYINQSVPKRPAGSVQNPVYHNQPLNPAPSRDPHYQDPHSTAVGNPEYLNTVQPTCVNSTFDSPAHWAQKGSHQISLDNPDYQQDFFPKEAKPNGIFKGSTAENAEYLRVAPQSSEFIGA
For assay [8], the target named is Follistatin-related protein 3 (Homo sapiens) (UniProt O95633). Description: compounds binding follistatin-related protein 3 – biochemical, small-molecule microarray, 635 nm fluorescence, primary screen (AID 1105).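 Also: score merges emission near 667 nm and signal to noise per printed spot across three slides.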 Particulars: FSTL3 binding, higher = more signal.
Sequence of Follistatin-related protein 3 (Homo sapiens) (O95633 whole entry, looked up): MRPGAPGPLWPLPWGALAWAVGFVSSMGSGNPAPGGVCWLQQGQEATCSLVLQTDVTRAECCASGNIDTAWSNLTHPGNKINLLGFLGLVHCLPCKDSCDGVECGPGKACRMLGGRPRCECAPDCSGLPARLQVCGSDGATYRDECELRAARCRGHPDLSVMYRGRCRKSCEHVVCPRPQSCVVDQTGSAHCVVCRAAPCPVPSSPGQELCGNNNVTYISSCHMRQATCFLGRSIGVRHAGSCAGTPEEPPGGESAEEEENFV
In assay [9] the target is Dickkopf-related protein 1 (Homo sapiens) (UniProt O94907). Description: small molecules binding DKK1 protein – biochemical, small-molecule microarray, 635 nm fluorescence scan, primary screen (AID 1106).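 Also: score merges emission near 667 nm with signal to noise over three replicate slides.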 Particulars: higher = more signal.
Sequence of Dickkopf-related protein 1 (Homo sapiens) (O94907 whole entry, looked up): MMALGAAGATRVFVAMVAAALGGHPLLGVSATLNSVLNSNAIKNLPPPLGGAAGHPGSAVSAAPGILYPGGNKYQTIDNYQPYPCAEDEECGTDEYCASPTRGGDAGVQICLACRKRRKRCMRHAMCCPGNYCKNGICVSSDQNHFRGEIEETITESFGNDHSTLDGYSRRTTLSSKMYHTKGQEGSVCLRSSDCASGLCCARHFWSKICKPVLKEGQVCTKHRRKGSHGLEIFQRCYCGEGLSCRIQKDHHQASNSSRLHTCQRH
For assay [10], the system named is Inhibin beta A chain (activin A). Description: small molecules binding activin A – biochemical, small-molecule microarray, 635 nm fluorescence scan, primary screen (AID 1107).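 Also: mouse activin A protein probed at 4.33 µg/mL on printed slides; score merges bound-protein fluorescence near 667 nm with spot signal-to-noise.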 Particulars: INHBA, higher = more signal.
In assay [11] the test system is Human papillomavirus type 1a protein E7 (residues 44-93). Briefly: small molecules binding HPV E7 44-93 – biochemical, small-molecule microarray, residues 44-93, 635 nm fluorescence, primary screen (AID 1108).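 Also: E7 fragment applied at 1 µg/mL in TBST for 1 h at 4 C; score combines spot fluorescence with its signal to noise ratio.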 The note with it: fluorescence 635 nm, higher = more signal.
Assay [12] can be described thus: hepatitis C replication reporter changes, two-sided – Huh7 cells, luciferase reporter, HCV replication inhibitor project, primary screen (AID 1109).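 Also: huh7 hepatoma cells harbouring a luciferase neomycin HCV replicon reporter; luciferase luminescence as measure of HCV replicon replication; test concentration not given here.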 The note with it: Huh7 HCV replicon luciferase reporter, 48 h; higher = more signal. On the technique in general: Reporter assays use an easily measured gene product as a stand-in for the process of interest.
Assay [13] concerns the target Left-right determination factor 2 (Homo sapiens) (UniProt O00292). Description: small molecules binding LEFTY2 protein – biochemical, small-molecule microarray, 635 nm fluorescence scan, primary screen (AID 1110). The note with it: higher = more signal.
Assay [14] concerns the target Calmodulin-1 (Homo sapiens) (UniProt P0DP23). Briefly: small molecules binding calmodulin-1 with EGTA – biochemical, small-molecule microarray, Cy5-labelled CALM1, profiling panel (AID 1111).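 Also: labelled calmodulin applied in Tris saline Tween buffer holding calcium plus EGTA and DTT.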 The note with it: Cy5-CALM1 binding fluorescence, higher = more signal.
Assay [15] shares this target. Briefly: small molecules binding Ca-loaded calmodulin-1 – biochemical, small-molecule microarray, Cy5-labelled CALM1, plus calcium, artefact control for SMM control-protein annotation, profiling panel (AID 1112).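 Also: score merges spot fluorescence with signal to noise from triplicate slides.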 Particulars: Cy5-CALM1 binding fluorescence, higher = more signal.
Assay [16] in a line: probe aWnt5a binding to arrayed compounds – biochemical, biotinylated probe, 635/667 nm fluorescence, primary screen (AID 1113).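 Also: score merges 667 nm fluorescence intensity with signal-to-noise per printed feature.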 Particulars: small-molecule microarray, higher = more signal.
Assay [17] in a line: probe aShh binding to arrayed compounds – biochemical, biotinylated probe, 635/667 nm fluorescence, primary screen (AID 1114).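 Also: probe is biotin-labelled aShh protein from a stem cell growth factor screen; measures binding of labelled protein to compounds printed on the slide; score merges feature fluorescence at 667 nm with signal-to-noise.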 The note with it: small-molecule microarray, higher = more signal.
Assay [18] is described as follows: probe aNog binding to arrayed compounds – biochemical, biotinylated probe, 635/667 nm fluorescence, primary screen (AID 1115).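 Also: probe is biotinylated aNog protein used at 0.15 µg/mL for 1 h at 4 C; z-score combines 667 nm fluorescence of each spot with its signal to noise.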 The note with it: small-molecule microarray, higher = more signal.
In assay [19] the target is Torsin-1A-interacting protein 1 (Homo sapiens) (UniProt Q5JTV8). Description: compound microarray binding of lysate hLAP1 – cell lysate, small-molecule microarray, COS7 lysate, 635/667 nm fluorescence, primary screen (AID 1116). Particulars: 635 nm fluorescence, higher = more signal.
Sequence of Torsin-1A-interacting protein 1 (Homo sapiens) (Q5JTV8 whole entry, looked up): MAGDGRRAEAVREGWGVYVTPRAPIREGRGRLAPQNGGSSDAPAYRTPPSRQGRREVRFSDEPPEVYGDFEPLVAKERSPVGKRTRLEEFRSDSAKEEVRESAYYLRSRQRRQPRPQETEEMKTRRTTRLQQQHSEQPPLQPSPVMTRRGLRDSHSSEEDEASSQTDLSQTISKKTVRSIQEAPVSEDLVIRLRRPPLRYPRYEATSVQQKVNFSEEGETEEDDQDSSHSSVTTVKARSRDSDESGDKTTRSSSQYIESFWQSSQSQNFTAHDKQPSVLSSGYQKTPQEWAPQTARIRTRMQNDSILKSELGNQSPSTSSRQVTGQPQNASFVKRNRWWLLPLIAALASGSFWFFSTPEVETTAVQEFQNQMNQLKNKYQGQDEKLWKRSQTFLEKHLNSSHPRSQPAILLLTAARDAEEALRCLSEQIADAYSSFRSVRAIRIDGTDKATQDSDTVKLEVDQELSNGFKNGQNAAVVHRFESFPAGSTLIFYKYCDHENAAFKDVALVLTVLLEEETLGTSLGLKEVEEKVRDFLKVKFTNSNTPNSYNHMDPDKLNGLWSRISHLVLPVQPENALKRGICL
In assay [20] the target is Alpha-bungarotoxin (Bungarus multicinctus) (UniProt P60615). Briefly: compounds binding labelled alpha-BTX control protein – biochemical, small-molecule microarray, Alexa647 label, 635/667 nm fluorescence, artefact control for SMM control protein annotation, profiling panel (AID 1117). Particulars: alpha-BTX-A647 binding fluorescence, higher = more signal.
Sequence of Alpha-bungarotoxin (Bungarus multicinctus) (P60615 whole entry, looked up): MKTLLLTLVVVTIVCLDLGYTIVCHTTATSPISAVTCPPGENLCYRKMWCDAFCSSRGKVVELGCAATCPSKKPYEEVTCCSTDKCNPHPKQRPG

The source made the active and inactive calls.

Sequence of Fibroblast growth factor 10 (Homo sapiens) (O15520 whole entry, looked up): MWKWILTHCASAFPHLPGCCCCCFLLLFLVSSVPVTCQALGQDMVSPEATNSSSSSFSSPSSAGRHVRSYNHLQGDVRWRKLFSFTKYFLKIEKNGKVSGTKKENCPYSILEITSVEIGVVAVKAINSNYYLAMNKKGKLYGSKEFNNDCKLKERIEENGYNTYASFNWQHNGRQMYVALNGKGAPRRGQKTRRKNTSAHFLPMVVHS
Sequence of Left-right determination factor 2 (Homo sapiens) (O00292 whole entry, looked up): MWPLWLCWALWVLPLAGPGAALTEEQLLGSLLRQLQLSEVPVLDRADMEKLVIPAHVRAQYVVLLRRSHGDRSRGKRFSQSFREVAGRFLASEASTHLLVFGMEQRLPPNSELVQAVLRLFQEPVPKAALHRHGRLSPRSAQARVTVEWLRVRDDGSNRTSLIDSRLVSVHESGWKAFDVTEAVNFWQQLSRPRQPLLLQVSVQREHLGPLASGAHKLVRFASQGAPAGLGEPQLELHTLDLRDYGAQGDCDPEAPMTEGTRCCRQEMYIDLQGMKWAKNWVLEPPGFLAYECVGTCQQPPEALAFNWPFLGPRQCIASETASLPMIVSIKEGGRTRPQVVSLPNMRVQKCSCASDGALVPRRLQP

With `NC(=O)NCC#Cc1ccc2c(c1)[C@]1(C(=O)N2)[C@H](c2ccccc2OCCO)N2[C@H](c3ccccc3)[C@H](c3ccccc3)OC(=O)[C@H]2[C@@H]1C(=O)N1CCN(c2ncccn2)CC1`, the composite z-score in assay [1] was 0.722; in assay [2] it was 0.0815; in assay [3], 0.542; in assay [5] it was 0.651; in [6] it was 0.814; in assay [7], 0.251. Further, the composite z-score in assay [8] was 0.844; in assay [9] it was 0.133; in assay [10] it was 1.25; in assay [11], 1.4; in [13] it was 0.235; in assay [14], 0.427. Also, the composite z-score was 0.263 in assay [15]; -0.124 in assay [16]; 0.399 in [17]; -0.582 in assay [18]; 1.04 in assay [19]; 0.959 in assay [20]. In addition, the z-score in assay [4] is 0.222 (inactive); in assay [12] it was -0.729.

Turning to `O=C1NC(=O)C2C1C=CC(C(O)C=Cc1ccc([N+](=O)[O-])cc1)N2Nc1ccccn1` (stereo not given), the composite z-score in [1] is 1.1; in [2], 0.141; in [3], 0.239; in [5], 0.267; in assay [6], -0.0039; in assay [7], 1.07. For the same compound, the composite z-score in [8] was 0.479; in [9] it was 0.697; in assay [10], 1.32; in assay [11] it was -0.581; in assay [13], 0.909; in [14] it was -0.438. Also, the composite z-score in [15] is -0.544; in [16], -0.14; in assay [17], 0.265; in [18], -0.142; in assay [19], 1.45; in assay [20] it was 0.224. Moreover, the z-score in [4] was 1.5 (inactive); in assay [12], 0.807.

`C=C(COC)/C(=C/C[C@@H](OC(C)=O)c1cccc(OCCO)c1)c1cc(C(=O)OC)ccc1OC`: the composite z-score in [1] came to 0.695; in assay [2] it was 0.258; in [3], 0.258; in assay [5], 0.0556; in assay [6] it was 0.0957; in assay [7] it was 0.214. In addition, the composite z-score in assay [8] was 0.121; in [9] it was -0.0663; in assay [10], 0.971; in assay [11], -0.307; in assay [13], -0.357; in [14], -0.39. In addition, the composite z-score in assay [15] is -0.0115; in assay [16], -0.091; in [17], -0.0289; in assay [18], 0.717; in assay [19] it was 0.505; in [20], -1.07. Further, the results for the z-score in assay [4] and in assay [12] were -0.964 (inactive) and -0.72, respectively.

Turning to `COc1ccc([Si](C)(C)[C@H]2[C@H](CC(=O)N3Cc4ccccc4C[C@H]3CO)O[C@@]3(C(=O)N(Cc4cccc(N5CCOC5=O)c4)c4ccccc43)[C@@H]2C)cc1`, the composite z-score in assay [1] was 1.1; in [2], -0.158; in assay [3], 0.0765; in [5], 0.701; in assay [6], 0.461; in assay [7], 1.13. Also, the composite z-score in assay [8] was 1.24; in [9] it was 1; in assay [10] it was 0.923; in assay [11] it was 0.294; in [13] it was 0.91; in assay [14], -0.792. The composite z-score in assay [15] was -1.13; in [16] it was -0.0731; in assay [17] it was -0.17; in [18] it was 0.232; in assay [19], 0.473; in assay [20], 0.894. In addition, the z-score in assay [4] was -1.07 (inactive); in assay [12], -3.42.

`O=C1C2C=CC(C(O)c3ccccc3)N(n3cnnc3)C2C(=O)N1Cc1ccccc1` (stereo not given): the composite z-score in [1] is 0.0854; in [2], 0.446; in assay [3], 0.908; in assay [5] it was 0.0573; in assay [6], -0.279; in assay [7], 0.392. For the same compound, the composite z-score in assay [8] is -0.117; in assay [9], -0.433; in [10] it was 1.46; in assay [11] it was -0.447; in [13], -0.237; in assay [14], 0.206. The composite z-score was -0.372 in assay [15]; 0.0357 in [16]; -0.0594 in [17]; 0.319 in [18]; 0.327 in [19]; 0.449 in assay [20]. Moreover, the figures for the z-score in assay [4] and in [12] were -0.524 (inactive) and 0.573, respectively.
